In PubChem BioAssay (Tox21):
“And” between values parts separate entries of the source, which are not always exact repeats. Identical values can stand only once. Records with an inconclusive call do not appear. The source made the active and inactive calls. Unless noted, calls come from the whole dose curve; as a rule, active = well fitted curve in the direction sought with a large enough effect in the repeat runs; inconclusive = weak or mixed curves; inactive = no such curve, though single readings can be large; an effect the other way counts as inactive or inconclusive.

Key:
[1] = molecular target: Thyrotropin receptor (Homo sapiens) (UniProt P16473); assay: qHTS assay to identify small molecule agonists of the thyroid stimulating hormone receptor (TSHR) signaling pathway (AID 1224843; calls by dose curve; note: nearly all actives have a fitted effect of over 45% in size)
Method in brief: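 Using 15 concentrations per compound in triplicate, cAMP production was monitored in TSHR-HEK293 cells after 30 min compound incubation at RT; HTRF reagents followed, with fluorescence intensity recorded after 1 h.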

[2] = qHTS assay to identify small molecule agonists of the hypoxia (HIF-1) signaling pathway - cell viability counter screen (AID 1224844; calls by dose curve; note: nearly all actives have a fitted effect of over 50% in size)
Method in brief: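 In this counter screen, HRE-bla ME-180 cell viability after 17 hrs of compound exposure at 37C was read by CellTiter-Glo luminescence, multiplexed with the beta-lactamase reporter measurement.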

[3] = qHTS assay to identify small molecule agonists of H2AX (AID 1224845; active = well fitted activation curve with a large enough effect in the signal ratio in the repeat runs, not every such curve was filed as active; the % refers to the signal ratio)
Method in brief: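 Wild-type CHO-K1 cells plated overnight, then exposed 3 hr at 37C to compounds at 15 concentrations (0.76% DMSO). Lysed, then HTRF anti-pH2AX(S139)-cryptate/anti-H2AX-d2 detection after 24 hr at room temperature; emissions 665 and 620 nm.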

[4] = qHTS assay to identify small molecule agonists of the hypoxia (HIF-1) signaling pathway (AID 1224846; active = well fitted activation curve with a large enough effect in the signal ratio in the repeat runs, not every such curve was filed as active; the % refers to the signal ratio)
Method in brief: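 ME-180 HRE-bla reporter cells; compounds in DMSO, 17 h at 37C; read-out beta-lactamase via CCF4-AM FRET.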

[5] = qHTS RealTime-Glo MT Cell Viability Assay in HepG2 cells - 24 hour (AID 1224867); note: nearly all actives have a fitted effect of over 50% in size
Method in brief: (§1)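 Luminescence read-out: viable HepG2 cells reduce a prosubstrate to a NanoLuc substrate, giving a signal proportional to live cell number. Reads taken at 0, 8, 16, 24, 32 and 40 h of compound exposure at 37 C.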

[6] = qHTS RealTime-Glo MT Cell Viability Assay in HEK293 cells - 32 hour (AID 1224868); note: nearly all actives have a fitted effect of over 50% in size; note: potency is the fitted concentration of half-maximal effect
Method in brief: (§2)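 Nonlytic real-time viability readout: viable cells convert prosubstrate to NanoLuc substrate, giving luminescence proportional to live cell number. HEK293, 600 cells/well, compound added after 5 h, continuous culture at 37 C.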

[7] = A CellTox Green Cytotoxicity Assay to monitor cytotoxicity in HEK293 cells - 0 hour (AID 1224869); note: nearly all actives have a fitted effect of over 50% in size
Method in brief: (§3)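 Real-time, in one plate: 600 HEK293 cells/well with dead-cell DNA dye, pinned compound after 5 h, 37 C incubation over 40 h; viable cells give no appreciable fluorescence.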

[8] = qHTS RealTime-Glo MT Cell Viability Assay in HepG2 cells - 40 hour (AID 1224870); note: nearly all actives have a fitted effect of over 50% in size
Method in brief: (§4)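 HepG2 cells mixed with RealTime-Glo MT reagents (NanoLuc plus cell-permeant prosubstrate) were seeded at 600 cells/well, incubated 5 h at 37 C/5% CO2, then pinned with compounds in DMSO; nonlytic luminescence tracked viability during 40 h treatment.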

[9] = A CellTox Green Cytotoxicity Assay to monitor cytotoxicity in HEK293 cells - 40 hour (AID 1224871); note: nearly all actives have a fitted effect of over 45% in size
Method in brief: as §3

[10] = qHTS RealTime-Glo MT Cell Viability Assay in HEK293 cells - 16 hour (AID 1224872)
Method in brief: as §2

[11] = qHTS RealTime-Glo MT Cell Viability Assay in HepG2 cells - 8 hour (AID 1224873); note: nearly all actives have a fitted effect of over 55% in size
Method in brief: as §4

[12] = qHTS RealTime-Glo MT Cell Viability Assay in HEK293 cells - 40 hour (AID 1224874); conditions: RealTime-Glo luminescence; max response: stronger effect = lower value; note: nearly all actives have a fitted effect of over 50% in size; note: potency is the fitted concentration of half-maximal effect
Method in brief: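 Kinetic, non-lysing viability readout. Seed HEK293 (600/well) with reagent, incubate 5 h at 37 C/5% CO2, pin 23 nL compound in DMSO, incubate at 37 C, read luminescence at 0, 8, 16, 24, 32, 40 h.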

[13] = A CellTox Green Cytotoxicity Assay to monitor cytotoxicity in HEK293 cells - 24 hour (AID 1224875); note: nearly all actives have a fitted effect of over 45% in size
Method in brief: as §3

[14] = A CellTox Green Cytotoxicity Assay to monitor cytotoxicity in HepG2 cells - 16 hour (AID 1224876); note: nearly all actives have a fitted effect of over 45% in size
Method in brief: (§5)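 Cytotoxicity was tracked as dead-cell DNA fluorescence in HepG2 cells treated with test compounds at 37 C; each time-point value comes from one kinetic series spanning 0, 8, 16, 24, 32 and 40 h.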

[15] = qHTS RealTime-Glo MT Cell Viability Assay in HepG2 cells - 32 hour (AID 1224877); note: nearly all actives have a fitted effect of over 55% in size
Method in brief: as §1

[16] = A CellTox Green Cytotoxicity Assay to monitor cytotoxicity in HepG2 cells - 24 hour (AID 1224878); note: nearly all actives have a fitted effect of over 45% in size
Method in brief: as §5

[17] = A CellTox Green Cytotoxicity Assay to monitor cytotoxicity in HepG2 cells - 40 hour (AID 1224879); note: nearly all actives have a fitted effect of over 40% in size
Method in brief: as §5

[18] = qHTS assay to identify small molecule agonists of H2AX - cell viability counter screen (AID 1224847; calls by dose curve; note: top concentration of the series differs between compounds; nearly all actives have a fitted effect of over 30% in size)
Method in brief: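 Compounds tested at 15 concentrations were incubated 3 hr at 37C with wild-type CHO-K1 cells; cellular ATP-based luminescence (CellTiter-Glo) indicated viability.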

[19] = qHTS assay to identify small molecule antagonists of the estrogen related receptor (ERR) signaling pathway from Tox21 library (AID 1224848); note: nearly all actives have a fitted effect of over 50% in size
Method in brief: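 Tox21 10K compounds in DMSO tested for ERR pathway antagonism in NTP's ERR cell line; 18 h, 37 C exposure; ONE-Glo luminescence.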

[20] = qHTS assay to identify small molecule agonists of the estrogen related receptor (ERR) signaling pathway from Tox21 library (AID 1224849; calls by dose curve; note: nearly all actives have a fitted effect of over 15% in size); conditions: ERR reporter cell line, ONE-Glo luciferase, 18 h
Method in brief: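 Luciferase activity in ERR pathway reporter cells served as the agonist readout; exposure lasted 18 h at 37 C, with ONE-Glo detection after 30 min at room temperature.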
% is set by controls: 0 for no effect and ±100 for the full control effect.

Sequence of Thyrotropin receptor (Homo sapiens) (P16473 whole entry, looked up): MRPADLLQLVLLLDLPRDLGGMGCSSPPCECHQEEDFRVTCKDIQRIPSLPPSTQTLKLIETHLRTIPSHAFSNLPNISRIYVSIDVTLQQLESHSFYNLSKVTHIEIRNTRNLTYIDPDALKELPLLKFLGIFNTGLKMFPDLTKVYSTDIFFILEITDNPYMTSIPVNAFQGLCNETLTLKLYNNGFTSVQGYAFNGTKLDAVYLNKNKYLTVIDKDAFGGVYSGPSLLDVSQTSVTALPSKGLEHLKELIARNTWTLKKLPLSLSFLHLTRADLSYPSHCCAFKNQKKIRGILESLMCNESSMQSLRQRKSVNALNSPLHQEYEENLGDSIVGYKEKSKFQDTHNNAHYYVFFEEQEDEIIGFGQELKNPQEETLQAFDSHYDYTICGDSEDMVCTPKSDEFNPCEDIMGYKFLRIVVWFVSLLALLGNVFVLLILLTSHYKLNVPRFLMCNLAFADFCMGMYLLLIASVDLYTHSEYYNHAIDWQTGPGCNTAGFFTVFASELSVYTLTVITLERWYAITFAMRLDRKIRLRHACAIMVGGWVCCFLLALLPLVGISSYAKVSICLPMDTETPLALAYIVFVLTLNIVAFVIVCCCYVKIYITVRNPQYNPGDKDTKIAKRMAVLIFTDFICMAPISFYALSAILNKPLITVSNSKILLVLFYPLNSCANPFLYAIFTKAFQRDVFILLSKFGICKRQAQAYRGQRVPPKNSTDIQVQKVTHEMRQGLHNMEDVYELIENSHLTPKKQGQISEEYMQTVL

O=C(O)C(=O)O
inactive: outcome [1] | Potency [2] | outcome [3] | outcome [4] | Potency [5] | Potency [6] | outcome [7] | Potency [8] | Potency [9] | Potency [10] | outcome [11] | max response [12] -1.98% and 1.92% and 0.465% | Potency [13] | Potency [14] | Potency [15] | Potency [16] | Potency [17]

C1N2CN3CN1CN(C2)C3
inactive: outcome [1] | Potency [2] | outcome [3] | outcome [4] | outcome [18] | Potency [5] | Potency [6] | outcome [7] | Potency [8] | Potency [9] | Potency [10] | outcome [11] | max response [12] 5.73% and 6.94% and 0.249% | Potency [13] | Potency [14] | Potency [15] | Potency [16] | Potency [17]

O=C(c1ccccc1)C(O)c1ccccc1 (centres undefined)
inactive: outcome [1] | Potency [2] | outcome [3] | outcome [4] | outcome [18] | Potency [5] | Potency [6] | outcome [7] | Potency [9] | Potency [10] | outcome [11] | max response [12] 5.88% and 18.1% and 4.15% | Potency [13] | Potency [14] | Potency [15] | Potency [16] | Potency [17]

O=C1NC(=O)c2ccccc21
inactive: outcome [1] | Potency [2] | outcome [3] | outcome [4] | Potency [5] | Potency [6] | outcome [7] | Potency [9] | Potency [10] | outcome [11] | max response [12] 3.82% and -4.14% and 5.86% | Potency [13] | Potency [14] | Potency [15] | Potency [16] | Potency [17]

Cn1cc[nH]c1=S
inactive: outcome [1] | Potency [2] | outcome [3] | Potency [5] | Potency [6] | outcome [7] | Potency [9] | Potency [10] | outcome [11] | max response [12] -1.38% and 17.2% and 3.37% | Potency [13] | Potency [14] | Potency [15] | Potency [16] | Potency [17]

Oc1ccc(/C=C/c2cc(O)cc(O)c2)cc1
inactive: outcome [1] | Potency [2] | Potency [19] | Potency [5] | outcome [7] | Potency [9] | Potency [10] | outcome [11] | Potency [13] | Potency [14] | Potency [15] | Potency [16]
active: activity change, positive = activation ([20]; at 42.5 µM (top of the series)) 132% | activity change, positive = activation ([20]; at 92.4 µM (top of the series)) 0.861% and 27.4% | Potency [6] 19.7 µM | Potency [12] 15.6 µM
